D2 ag-1 – D2 dopamine receptor (human) agonism. actives 0.53% (n = 340,000). HEK293 T-REx D2 cells, calcium flux agonist mode. activation, % at 2 µM;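 active = activation over 3 SD above normal in the single-dose calcium agonist read, cut at about 30% in these data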; also: 0% is about no effect
Target sequence (P14416 whole entry, looked up): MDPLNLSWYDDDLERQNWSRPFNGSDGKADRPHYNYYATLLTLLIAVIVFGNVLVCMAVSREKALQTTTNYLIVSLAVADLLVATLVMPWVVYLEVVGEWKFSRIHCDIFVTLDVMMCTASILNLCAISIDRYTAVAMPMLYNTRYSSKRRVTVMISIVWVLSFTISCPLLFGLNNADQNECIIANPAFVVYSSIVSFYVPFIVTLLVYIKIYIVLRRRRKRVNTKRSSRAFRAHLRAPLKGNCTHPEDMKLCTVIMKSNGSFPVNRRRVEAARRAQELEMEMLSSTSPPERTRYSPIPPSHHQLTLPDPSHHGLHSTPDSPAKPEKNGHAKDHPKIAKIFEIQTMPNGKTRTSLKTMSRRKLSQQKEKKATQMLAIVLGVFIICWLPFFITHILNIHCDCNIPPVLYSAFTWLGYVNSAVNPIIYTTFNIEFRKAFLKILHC
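Tetracycline-induced HEK293 Trex cells with D2 receptor force-coupled to calcium signaling, plated overnight at 30 C and loaded with no-wash calcium dye. Calcium flux read kinetically for 180 s after compound addition; responses flag agonists.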
D2 PAM-1 – positive allosteric modulators of human D2 dopamine receptor; P14416; potentiation, % (concentration not given with the values); AID 624464; DiscoveRx D2 beta-arrestin cells, luminescence, 90 min; 100% = 57 uM dopamine signal; actives 0.23% (n = 360,000); in the data active = potentiation above about 50%
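PathHunter D2 cells, attached overnight at 37 deg C, received compound in DMSO plus dopamine at EC20 (50 nM final) for 90 min at 37 deg C. Beta-arrestin recruitment was read as luminescence after 1 h with detection reagent at ambient temperature.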
D2 antag – antagonizes the human D2 dopamine receptor. P14416. actives 2% (n = 340,000). HEK293 TREx D2 cells, calcium flux, dopamine EC80. inhibition, % at 10 µM; in the data active = inhibition above about 30%; inactive = below that, where a call was filed; also: 0% is about no effect
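Overnight-induced (tetracycline, 30 C) HEK293 T-REx cells carrying force-coupled D2 receive a no-wash calcium dye, then compound, then EC80 dopamine at 180 s; signals are read kinetically throughout.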
D2 ag-2 – human D2 receptor agonism in beta-arrestin assay. DiscoveRx PathHunter D2 beta-arrestin, luminescence, 90 min; 100% = 57 uM dopamine signal. actives 0.084% (n = 360,000). P14416. activation, % (test concentration not listed); in the data active = activation above about 40%
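DiscoveRx PathHunter D2 beta-arrestin cells (2,100/well) attached overnight, then compound-stimulated 90 min at 37 C in HBSS/10 mM HEPES/0.1% Tween-20 buffer; beta-galactosidase complementation read by luminescence after 1 h at ambient temperature. Dopamine 57 uM final (EC100) as control.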
D2 PAM-2 – positively modulates the human D2 dopamine receptor allosterically; actives 0.34% (n = 340,000); HEK293 T-REx D2, calcium flux, EC20 dopamine potentiation; P14416; potentiation, % at 10 µM;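 active = potentiation over 3 SD above the plate norm, cut at about 30% in these data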; also: 0% is about no effect
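Tetracycline-induced HEK293 T-REx cells force-coupled to calcium signalling expressed D2; compounds were pin-added after a 10 s baseline, read kinetically 180 s, then an EC20 dopamine challenge followed with a further 180 s calcium read.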
Active calls of the source: *; ? = inconclusive; · = no result given. An excerpt weighted towards active compounds, which were near 2.4% of everything screened.

SMILES	D2 ag-1	D2 PAM-1	D2 antag	D2 ag-2	D2 PAM-2
CCc1nc2nc(C)c(NS(=O)(=O)c3cccs3)c(=O)n2[nH]1	-2.0	-7.9	0.2	-4.2	51.4*
Cc1ccc(CNc2ccc3c(c2)ncn3C(C)C)cc1	37.1*	-10.6	-3.2	-1.8	-0.6
O=C(CN1CCCN(Cc2ccc(F)cc2Cl)C1=O)NC1CCCCCCC1	1.1	-16.1	-6.9	-1.0	-3.9
CCOc1ccc(NC(=O)CN(C)c2nnnn2-c2ccccc2)cc1OCC	0.8	-11.3	35.1*	-1.9	2.1
COc1ccccc1N1CCN(S(=O)(=O)c2ccc(-n3cnnn3)cc2)CC1	-1.7	-8.0	3.7	1.5	-8.6
O/N=C1\CCCCc2ccccc21	-0.7	-5.5	33.0*	0.4	-1.8
Cc1cc(C)c2oc(-c3cccc(NC(=O)COc4ccccc4Cl)c3C)nc2c1	-0.2	·	·	·	14.9
CCOc1ccc(NC(=O)CCC(=O)NNS(=O)(=O)c2ccccc2[N+](=O)[O-])cc1	105.2*	-0.7	11.2	2.9	3.6
Cc1nc([N+](=O)[O-])c(Br)n1CC(=O)c1ccc(F)cc1	0.5	4.2	33.6*	-0.7	8.0
CS(=O)(=O)N1CCN(c2ccccc2NC(=O)c2ccc(Cl)cc2)CC1	-0.2	17.8	-10.4	2.7	-4.5
COC(=O)C1=C(O)/C(=C\c2cc(C)n(-c3ccccc3C)c2C)N=C1C	0.0	-23.0	32.1*	-0.1	13.4
CC(C)NS(=O)(=O)c1ccc(OCC(=O)Nc2cccc(F)c2)cc1	-2.1	-6.2	1.4	8.8	6.6
CCCNC(=O)COC(=O)c1ccc(OCC(=O)Nc2ccccc2OC)c(OC)c1	0.3	-15.8	-1.6	-2.8	-3.7
COc1ccc(C(=O)N(Cc2ccc(N(C)C)cc2)Cc2ccco2)cc1Cl	0.1	·	·	·	-1.5
COc1ccc(/C(N)=N/OC(=O)c2ccco2)cc1	3.6	19.0	5.6	2.9	0.6
OCCCNc1ncnc2sc3c(c12)CCN(Cc1ccccc1)C3	-0.3	-4.5	-11.8	-5.4	-6.4
CN1CCc2c(sc3c2C(=O)NC(c2ccc4c(c2)OCO4)N3)C1 (centres undefined)	0.4	-25.6	32.2*	-2.3	-21.1
CC1CCN(CCCCOc2ccc(Br)cc2)CC1	0.8	-27.3	19.5	-4.6	-18.8
CC(NC(=O)c1ccccc1)c1nnc(SCC(=O)NC2=NCCS2)n1C (centres undefined)	0.3	-2.5	-17.1	-2.0	-4.1
Cc1nc([N+](=O)[O-])c(Br)n1CC(=O)c1cccc([N+](=O)[O-])c1	0.0	5.3	-8.6	5.9	24.8
O=C(Nc1cccc2ccccc12)c1ccccc1Cl	-3.6	-11.3	-4.6	-2.5	0.2
CCN(CC)c1ccc(NC(=O)c2c(OC)cccc2OC)c(C)c1	0.6	-2.1	33.6*	-2.4	-10.9
Cc1c(C(=O)N2CCCCC2)c(S(=O)(=O)NCc2ccc(Cl)cc2)c(C)n1C	0.7	-0.7	48.3*	-3.0	7.8
Cc1ccnc(N2CCC(C(=O)NCc3ccc4c(c3)OCO4)CC2)n1	-0.6	-3.8	3.6	-2.3	-2.8
O=C(CC1Oc2ccccc2NC1=O)NCCCN1CCN(C2CCCCC2)CC1 (centres undefined)	·	-6.0	·	-5.4	·
SMILES	D2 ag-1	D2 PAM-1	D2 antag	D2 ag-2	D2 PAM-2
CCOC(=O)C1CCN(C(=O)c2oc3ccc4c(c3c2C)C(O)CC2(CCCCC2)O4)CC1 (centres undefined)	-0.7	0.2	11.1	5.6	-3.4
Cc1csc2c(NC3CCN(Cc4ccccc4)CC3)ncnc12	-0.8	-3.9	89.2*	-1.5	-24.0
CCN(CC)S(=O)(=O)c1ccc2c(c1)nc(SCC(=O)NC1CC1)n2-c1ccccc1OC	1.0	-5.0	50.5*	-2.3	·
CC1(c2ccc3noc(-c4ccccc4)c3c2)OCCO1	-0.5	58.4*	-12.4	14.4	15.8
CCN1C(=O)CSc2ccc(C(=O)NCCCN3CCOCC3)cc21	35.3*	-10.3	-1.4	-1.9	-7.4
N/C(=N\OC(=O)c1ccc2c(c1)OCO2)c1cccc(Br)c1	0.2	106.3*	-2.4	?	-3.6
COc1ccccc1/C=N/NC(=O)CC(=O)NC1CCCCC1	-0.1	-4.3	3.3	-0.7	-3.6
Cc1ccc(F)c(S(=O)(=O)NC(=O)C2(C)CCN2C(=O)c2cccc3ccccc23)c1 (centres undefined)	·	61.7*	·	?	·
O=C(Nc1cccnc1)c1cc(-c2ccc(Cl)cc2Cl)on1	0.8	-1.7	34.8*	2.9	7.0
Cc1ccc(CCC(=O)Nc2ccc(S(N)(=O)=O)cc2)o1	0.0	-16.1	20.1	-1.2	15.2
CCOc1ccc(OCC(=O)OCc2csc(CC(=O)Nc3ccccc3C)n2)cc1	1.1	6.2	6.6	1.4	42.2*
CCC(C)(C)NC(=O)c1ccc2c(c1)N(CC(=O)NC1CCCC1)C(=O)C(C)(C)O2	-1.3	-12.1	62.3*	-5.7	-30.7
COc1ccc(-c2cn3c(C)c(C(=O)NCCN4CCOCC4)sc3n2)cc1	·	-8.0	·	0.1	·
Cc1c(NC(=O)c2ccc(C(C)(C)C)cc2)cccc1[N+](=O)[O-]	-1.0	14.0	-9.4	3.8	-6.5
CC(=O)NC/C(C)=N\Nc1ccc([N+](=O)[O-])cc1	2.5	-1.0	2.6	-0.7	0.9
CC1(C)Cc2c(sc3nc[nH]c(=O)c23)CO1	-0.6	3.4	19.2	-0.2	5.7
COc1ccccc1NS(=O)(=O)c1ccc(NN=C2CCCC2)c([N+](=O)[O-])c1	-0.8	15.1	34.4*	0.3	2.7
NC(=O)CCC(NC(=O)c1ccc(Cl)cc1)C(=O)NCCc1ccc2c(c1)OCCO2 (centres undefined)	-0.3	-11.5	42.2*	-5.9	8.0
COc1cc(C(C)=O)ccc1OCCN1CCC(Cc2ccccc2)CC1	0.2	-20.2	-15.0	-6.0	-11.8
O=C(CCN1CCOCC1)NNC(=O)c1ccc([N+](=O)[O-])cc1[N+](=O)[O-]	·	58.9*	·	6.1	·
COCCNC(=S)N/N=C(\C)c1ccc(C)c([N+](=O)[O-])c1	-1.7	-6.3	32.3*	2.0	-1.6
Cc1ccc(CC(=O)NCc2cccnc2)cc1	0.9	·	67.4*	·	4.1
CC(CN1c2ccccc2Sc2ccccc21)N(C)C (centres undefined)	0.9	-17.2	54.1*	-6.0	-26.2
COc1ccc(CCNS(=O)(=O)c2ccc(C3CNC(=O)C3)cc2)cc1OC (centres undefined)	·	2.7	·	0.1	·
O=C(CSc1ncnc2sccc12)N1CCCCC1	·	-0.8	·	0.1	·
Cc1ccccc1OCc1nc2ccccc2c(=O)n1/N=C/c1cn[nH]c1-c1ccccc1	0.2	8.4	56.7*	-2.4	-2.2
COc1ccc(S(=O)(=O)NCc2cccnc2)cc1	-0.6	-3.2	7.9	-4.7	-7.1

Screening data deposited in PubChem by National Center for Advancing Translational Sciences (NCATS).
